# This is part of a sample that, as a whole, favours compounds with a hit. Of some 83,000 tested, about 20% had one in any assay.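 Activity criterion: percent growth below 10, measured after cells in 96-well plates were exposed to a single compound concentration for 48 hours.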 Values without a mark were called inactive. Calls of active or inactive are those of the source.
# System: MDA-MB-468 breast
# Assay: NCI-60 one-dose screen, 48 h (100 = growth as untreated, 0 = no growth, -100 = all killed)
# Conditions: 10 µM unless noted
row,SMILES,growth
1,CCN(CC)CC(=O)N(CC)c1ccc(C)c(Cl)c1,95.6%
2,CC(C)CCNCC(C)(C)O,112%
3,CCN(CC)c1cc(/C=C/c2ccc(OC)c(OC)c2)nc2cc(F)c(F)cc12,-32.6% (active)
4,COC(=O)/C=C/c1cc(O)c2oc(-c3ccc(O)c(O)c3)c(C(=O)OC)c2c1,26.7%
5,Clc1ccccc1C(c1ccccc1)(c1ccccc1)n1ccnc1,2.94% (active)
6,CCOC(=O)/C=C1\S/C(=N\Nc2cc(=O)[nH]c3ccc(Cl)cc23)N(c2ccccc2)C1=O,80.8%
7,COc1ccc2c(c1)c1nc3cc(C)c(C)cc3nc1n2CCN(C)C,-2.58% (active)
8,COc1cc(NC(N)=NCC(C)(C)COc2ccc(C(F)(F)F)cc2)cnc1C#N,19.6%
9,CC(=O)Oc1ccccc1C(=O)N=C1[Se]CCCN1C(=O)c1ccccc1OC(C)=O,-19.2% (active)
10,Cc1ccc2c(c1)C(=O)C(c1c(-c3[nH]c(=O)c4ccc(C)cc4c3O)c(O)c3ccccc3c1O)=NC2=O,-23.1% (active)
11,CCNC(=S)NN,34.9%
12,O=C(Nc1cccc(-n2ccc3c(NC(=O)c4ccccc4)nccc32)c1)c1cccc(C(F)(F)F)c1,-2% (active)
13,CC(=O)C1CCC2C3CC=C4CC(SC(=N)N)CCC4(C)C3CCC12C (stereo not given),-36.8% (active)
14,O=S(=O)(NCCNc1cc(-c2cn(-c3ccccc3)nc2-c2cccc(O)c2)ccn1)c1ccc(Cl)cc1,-24.6% (active)
15,COc1ccc(/C=C(/C(=O)c2ccc(Cl)cc2)C(=O)C(F)(F)F)cc1,99.7%
16,CC1(C)CC[C@]2(c3nnc(-c4ccncc4)o3)CC[C@]3(C)C(=CC[C@@H]4[C@@]5(C)CCC(=O)C(C)(C)[C@@H]5CC[C@]43C)[C@@H]2C1,80%
17,Cc1cc(C(=O)Nc2ccc(SC#N)cc2)c(C)o1,96.1%
18,COc1cccc2cc(-c3cc4ccccc4[nH]3)/c(=N\NC(=O)c3ccc(Cl)cc3)oc12,-2.01% (active)
19,CCNC(=NCCCN(C)C)N/C(N)=N/c1nc2ccccc2s1,94.3%
20,Cn1cc(-c2nonc2-c2c[nH]c3ccc(F)cc23)c2cccnc21,-7.39% (active)

row,SMILES,growth
1,CC(C)[C@@]12C[C@@H](OC(=O)[C@H]3CO3)[C@@](C)(O1)[C@@H]1CC[C@@H](C)[C@H]1[C@@H]2OC(=O)/C=C/c1ccccc1,85.8%
2,COc1cc(CNC(=O)CCSc2nc3ccccc3c(=O)n2Cc2cc(OC)c(OC)c(OC)c2)cc(OC)c1OC,1.82% (active)
3,CCN(CC)c1ccc2c(c1)OS(=O)(=O)N=C2,111%
4,Clc1ccc2[nH]cc(-c3cncn3CCc3ccc4c(c3)OCO4)c2c1,6.19% (active)
5,NCCSC(c1ccccc1)(c1ccccc1)c1ccccc1,8.69% (active)
6,O=C(Nc1cc(Nc2ncccc2-c2ncnc3nc[nH]c23)ccc1F)c1cc(C(F)(F)F)cc(C(F)(F)F)c1,-24.9% (active)
7,CNC1(C#N)CCN(Cc2ccccc2)CC1,85.6%
8,COc1ncnc2c1cnn2C,106%
9,NC(N)=Nc1ccc(Oc2cccc(NC(N)=Nc3ccc(I)cc3F)c2)cc1,35.5%
10,CCCCCCCCN(CCCCCCCC)CC(O)c1cc(-c2ccccc2)nc2ccc(OC)cc12 (stereo not given),104%
11,CC(C)(C)c1ccc(OCCCCCCCN2CCNCC2)cc1,-54% (active)
12,NC(=S)N/N=C/c1ccc(OCc2ccccc2)cc1,47.3%
13,CC(C)(O)C#CC#CC(C)(C)O,97.7%
14,CNC(=O)c1c(I)c(NC(C)=O)c(I)c(C(=O)O)c1I,102%
15,CN(C)CCSC1=Nc2ccc(Cl)cc2C(c2ccccc2Cl)N(C)C1 (stereo not given),58.4%
16,COc1ccc([C@H]2C(=O)N(c3cc(OC)c(OC)c(OC)c3)[C@@H]2c2ccc(OC)c(O)c2)cc1,-2.22% (active)
17,OCCNCCNc1c2ccccc2nc2ccccc12,37.4%
18,COc1cc(-c2ccc[nH]2)[nH]c1/C=C1\N=C(C)C(C(=O)NC(C)C)=C1C,44%
19,Nc1ccccc1SC(CC(=O)c1ccccc1)c1c(Cl)cccc1Cl (stereo not given),64.7%
20,Cc1cc2nc(C(Cl)Cl)nc(-c3cccs3)n2n1,-52% (active)

# Source: PubChem BioAssay (NCI)
